In the library only some 0.75% were active in any assay of this set; here they are far more common.
PKM2 activator: activators of human pyruvate kinase M2. AID 1631. P14618. 260,000 tested, 0.34% active. purified PKM2, Kinase-Glo ATP luminescence, activation; response scale: 0% is enzyme alone, no compound. Potency, µM (top dose mostly 57.5 µM), hits mostly activators; further: nearly all actives have a fitted effect of over 55% in size
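hPK-M2, >95% pure; 0.1 mM ADP / 0.5 mM PEP final; imidazole pH7.2 buffer w/ 7 mM MgCl2, 50 mM KCl; 1 h RT; Kinase-Glo lum. Intermediate enzyme activity for dual inhibitor/activator qHTS.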
TSHR antagonist: human thyrotropin receptor antagonism; TSHR-expressing cells, TSH-stimulated cAMP HTRF, 2 h; active compounds read low; P16473; activity change, negative = inhibition, % at 11.5 µM; 330,000 tested, 0.2% active;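 active means activity change below a set negative limit, meaning inhibition stronger than a set level, cut at about -70% in these data; inconclusive means activity change between two set negative limits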
Target sequence (P16473 whole entry, looked up): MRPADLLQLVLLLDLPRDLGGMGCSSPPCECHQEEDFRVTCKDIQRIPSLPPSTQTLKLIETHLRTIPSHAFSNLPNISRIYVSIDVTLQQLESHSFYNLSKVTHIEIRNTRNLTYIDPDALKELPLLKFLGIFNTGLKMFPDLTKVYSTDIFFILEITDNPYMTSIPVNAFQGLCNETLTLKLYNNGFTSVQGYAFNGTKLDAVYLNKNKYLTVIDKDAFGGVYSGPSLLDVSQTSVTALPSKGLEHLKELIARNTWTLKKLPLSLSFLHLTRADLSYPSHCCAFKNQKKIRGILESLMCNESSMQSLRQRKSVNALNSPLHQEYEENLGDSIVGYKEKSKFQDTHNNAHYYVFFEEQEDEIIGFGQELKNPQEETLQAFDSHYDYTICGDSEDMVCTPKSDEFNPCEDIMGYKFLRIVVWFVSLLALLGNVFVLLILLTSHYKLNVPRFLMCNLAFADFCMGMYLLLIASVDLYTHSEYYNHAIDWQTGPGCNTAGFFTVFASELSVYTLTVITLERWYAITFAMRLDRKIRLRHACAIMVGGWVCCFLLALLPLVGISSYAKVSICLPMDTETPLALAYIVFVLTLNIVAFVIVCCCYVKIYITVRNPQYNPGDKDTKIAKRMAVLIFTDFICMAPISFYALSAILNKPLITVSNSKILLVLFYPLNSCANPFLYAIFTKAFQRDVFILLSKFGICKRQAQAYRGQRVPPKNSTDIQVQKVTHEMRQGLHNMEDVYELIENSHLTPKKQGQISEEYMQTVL
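Competitive HTRF cAMP read-out (cryptate anti-cAMP antibody, cAMP-d2; 30 min, room temperature) in freshly harvested TSHR cells. Compounds added before TSH at EC80 (4nM final), followed by 2 hours' incubation at 37 deg C.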
uPA generation: blocks generation of uPA at the cell surface; cell surface uPA generation assay, qHTS; Potency, µM (titrated, usually from 38.3 µM), most hits filed as inhibitors; 330,000 tested, 0.31% active; AID 540303; active means well fitted inhibition curve with a large enough effect; inconclusive means small, poorly fitted or top-dose-only effect; inactive means no such curve, though single readings can be large or run the other way; tested in mouse RAW 264.7 cells; further: nearly all actives have a fitted effect of over 55% in size
TCR act: T cell receptor activation; primary human leukocytes, anti-CD3, IL-2 HTRF, 48 h; Potency, µM (highest dose often 9.22 µM), most hits filed as activators; 330,000 tested, under 10 active
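Primary human leukocytes incubated 48 hr with anti-CD3 beads plus compound, without co-stimulation. Secreted IL-2 measured by HTRF (europium cryptate/d2 anti-IL-2 pair, 320 nm excitation, 665 nm emission).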
A number is an active result; [ ] = dose if it differs, or a comment. Unless noted, the call rests on the fitted dose curve; in most records, active means well fitted curve in the direction sought with a large enough effect; inconclusive means small, poorly fitted or top-dose-only effect, or another doubt; inactive means no such curve, though single readings can be large; an effect the other way counts as inactive or inconclusive.

Screening Nc1nc(SCC(=O)Nc2ccc([N+](=O)[O-])cc2Br)n[nH]1 returned PKM2 activator 3.16µM, TSHR antagonist inactive, uPA generation inactive and TCR act inactive.
Cc1cccc(-n2nnnc2SCC(=O)Nc2cccc(S(N)(=O)=O)c2)c1 was read as PKM2 activator 5.01µM, TSHR antagonist inactive, uPA generation inactive and TCR act inactive.
`Cc1cc(C(=O)O)cc(S(=O)(=O)Nc2c(C)nn(C)c2C)c1C` gave TSHR antagonist inactive, uPA generation inactive and TCR act inactive.
For CC(C)(C)c1cccc(Cn2nnc3ccccc32)c1O the results were TSHR antagonist -77, uPA generation inactive and TCR act inactive.
CCCOc1ccc(Br)cc1CSC(=N)N was read as PKM2 activator inactive, TSHR antagonist inactive, uPA generation 5.62µM and TCR act inactive.
Screening O=C(CCl)N1CCN(S(=O)(=O)c2ccc3ccccc3c2)CC1 returned PKM2 activator 12.6µM, TSHR antagonist inactive, uPA generation inactive and TCR act inactive.
CCn1c(=S)sc2c(=O)n(CC(=O)Nc3ccccc3OC)c(C)nc21 was read as TSHR antagonist -134, uPA generation inactive and TCR act inactive.
For COc1ccc(C(=O)/C=C/C(=O)N(CC(=O)NC2CCCCC2)Cc2ccc(F)cc2)c(O)c1 the results were PKM2 activator 7.94µM, TSHR antagonist inactive and uPA generation inactive.
For O=C(COCC(=O)N1CCOCC1)N1CCOCC1 the results were PKM2 activator inactive, TSHR antagonist inactive, uPA generation inactive and TCR act inactive.
Screening CCN1C(=O)c2cccc3c(S(=O)(=O)Nc4ccncc4)ccc1c23 returned PKM2 activator inactive, TSHR antagonist inactive, uPA generation inactive and TCR act inactive.
For Cn1c2cc(C#N)sc2c2cnn(Cc3ccc(F)cc3)c(=O)c21 the results were TSHR antagonist inactive, uPA generation inactive and TCR act inactive.
For CCCN1C(=O)/C(=C/c2ccc(C)o2)NC1=S the results were PKM2 activator 25.1µM and TSHR antagonist inactive.
For COC(=O)c1cccc(-n2c(CCC(=O)O)ccc2-c2cccs2)c1 the results were PKM2 activator 17.8µM, TSHR antagonist inactive, uPA generation inactive and TCR act inactive.
For O=C(NCc1ccc(/C=c2\sc3n(c2=O)CCN=3)o1)C(=O)Nc1ccccc1 the results were PKM2 activator 20µM and TSHR antagonist inactive.
`CCOc1ccc(NCc2nnc(SCC(=O)Nc3nc(-c4ccccc4)cs3)n2-c2ccccc2)cc1` gave PKM2 activator inactive, TSHR antagonist inactive, uPA generation inactive and TCR act inactive.
Screening Cc1ccc(/C=C2/NC(=O)N(Cc3ccccc3F)C2=O)o1 returned PKM2 activator 3.55µM, TSHR antagonist inactive, uPA generation inactive and TCR act inactive.
CC(=O)c1ccc(-n2c(CCC(=O)O)ccc2-c2cccs2)cc1 was read as PKM2 activator inconclusive, TSHR antagonist inactive, uPA generation inactive and TCR act inactive.
Screening C=CCc1c(C)nc2cc(-c3ccc(C)cc3)[nH]n2c1=O returned PKM2 activator inactive[11.5 µM], TSHR antagonist inactive and uPA generation 11µM.
Cc1c2cnn(CC(=O)Nc3c(F)c(F)cc(F)c3F)c(=O)c2c(C)n1Cc1ccccc1F was read as PKM2 activator inactive, TSHR antagonist inactive, uPA generation inactive and TCR act inactive.
For O=C(Nc1ccc(S(=O)(=O)NC2=NCCCCC2)cc1)c1cccs1 the results were TSHR antagonist inactive and uPA generation inactive.
For CCc1c2c(nc3cccc(OC)c13)OC(CC)C2 (stereo not drawn) the results were PKM2 activator inactive.
CCn1cc(S(=O)(=O)c2ccc(C)cc2)[nH]c1=O was read as PKM2 activator inactive, TSHR antagonist inactive, uPA generation inactive and TCR act inactive.
For Cc1ccc(Cl)cc1N1CCN(C(=O)CNC(=O)c2ccc(Br)o2)CC1 the results were TSHR antagonist inactive, uPA generation inactive and TCR act inactive.
Screening Cc1ccc(/C=C2/NC(=O)N(Cc3ccc(Br)cc3)C2=O)o1 returned PKM2 activator 1.58µM, TSHR antagonist inactive, uPA generation inactive and TCR act inactive.
Screening CCOc1ccc(CN2CCN(C(=O)c3ccccc3)CC2)cc1 returned PKM2 activator inactive, TSHR antagonist inactive, uPA generation inactive and TCR act inactive.
Screening Cn1c2ccsc2c2cnn(Cc3ccc(F)cc3)c(=O)c21 returned TSHR antagonist inactive.
Screening O=C(NNC1=NS(=O)(=O)c2ccccc21)c1ccc(Cl)cc1 returned PKM2 activator inactive, TSHR antagonist inactive, uPA generation 3.55µM and TCR act inactive.
For COC(=O)c1ccc(NC(=O)CSCc2ccccc2)cc1 the results were PKM2 activator inactive, TSHR antagonist inactive, uPA generation inactive and TCR act inactive.
`Cc1ccc(NC(=O)CCN2CC(C)OC(C)C2)cc1` (stereo not drawn) gave PKM2 activator inactive, TSHR antagonist inactive, uPA generation inactive and TCR act inactive.
O=C(/C=C/c1ccco1)Nc1ccc2nc3n(c(=O)c2c1)CCCC3 was read as PKM2 activator inactive, TSHR antagonist inactive, uPA generation 2µM and TCR act inactive.
NS(=O)(=O)c1cccc(NC(=O)COC(=O)CN2C(=O)c3ccccc3C2=O)c1 was read as TSHR antagonist inactive, uPA generation inactive and TCR act inactive.
For COCCN(CCOC)c1nc(C)nc2c1nc(-c1ccccc1)n2CC1CCN(C)CC1 the results were PKM2 activator inactive.
`CCOc1cc(C(=O)OC(C)C(=O)Nc2ccccc2OC)ccc1OCC(=O)N1CCOCC1` (stereo not drawn) gave uPA generation inactive and TCR act inactive.
Screening CCc1c(C)nc2cc(-c3ccccc3)[nH]n2c1=O returned PKM2 activator inactive, TSHR antagonist inactive, uPA generation inactive and TCR act inactive.
O=C1NC(=O)C2(CCCCCCCCCCC2)N1 was read as TSHR antagonist inactive, uPA generation inactive and TCR act inactive.
For NC(=O)CCCn1c(C(=O)c2ccc(Cl)cc2)c2ccc([N+](=O)[O-])cc2[n+]1[O-] the results were TSHR antagonist inactive, uPA generation 1.4µM and TCR act inactive.
COc1ccc(-c2cn3ccccc3n2)cc1 was read as PKM2 activator inactive, TSHR antagonist inactive, uPA generation 2µM and TCR act inactive.
`COc1ccc(CCNC(=O)CSc2nnc3ccccn23)cc1` gave PKM2 activator inactive, TSHR antagonist inactive, uPA generation inactive and TCR act inactive.

Assay outcomes: PubChem, National Center for Advancing Translational Sciences (NCATS)
